Test results as given in PubChem BioAssay AID1814 (Broad Institute, 2009).
Hit rate of the full screen: of about 300,000 compounds, about 22,000 (7.3%) were called active. Another 2% or so got no clear call; they are omitted. Shown is part of a subset that was picked to be rich in actives. A number with no mark means an inactive call. No stated cut-off is given here; in the data, active means activity score below about -60%; inconclusive means mostly about -28% to -61%; inactive means positive scores.

Assay: Activators via SNCA 5'UTR binding, MLPCN (AID 1814)
Details: alpha-synuclein 5'UTR reporter, activators screen; active compounds read low; tested at 7.5 µM

SMILES | activity score
COc1cccc(-c2nc3ccc(N4CCN(C)CC4)cc3[nH]2)c1 | 68.9%
O=C(Nc1cccc2ccccc12)N1CCC2(CC1)OCCO2 | -71.1% (active)
CCCCCn1c(=O)c(C(=O)Nc2c(C)n(C)n(-c3ccccc3)c2=O)c(O)c2ccccc21 | -108% (active)
c1ccc2sc(C3CCCNC3)nc2c1 (stereo not given) | -63% (active)
CCOc1ccc(-c2cc(C)[n+](CCN(CC)CC)c(-c3ccc(OCC)cc3)c2)cc1 | 95.2%
C/C(=N/O)c1ccc2ccc3ccccc3c2c1 | -104% (active)
CN(C)C(=O)Oc1ccc2c(c1)O/C(=C\c1ccccc1)C2=O | -101% (active)
CCCCCCCCCCCCn1ccc(=N)cc1 | 104%
O=C1NC(=O)N(CCc2ccc(F)cc2)C(=O)/C1=C/C=C/c1ccccc1 | -115% (active)
c1cc2c(cc1[C@H]1OC[C@H]3[C@@H]1CO[C@@H]3c1ccc3c(c1)OCO3)OCO2 | 72.8%
CN(C)CC1Oc2ccccc2OC1(O)c1ccccc1 (stereo not given) | -101% (active)
CC(C)(C)c1ccc(OC(=O)N2CCCCC2)cc1 | -192% (active)
Cc1nc2ccc(N3CCN(C)CC3)cc2nc1C | -72% (active)
N#CC1=C(N)Oc2c(c(=O)oc3ccccc23)C1c1ccccc1OC(=O)c1cccs1 (stereo not given) | -63% (active)
O=Cc1cn(Cc2ccc(F)cc2Cl)c2ccccc12 | 61.1%
